Laboratory results: PubChem BioAssay (NCI)
“And” between values parts separate entries of the source, which are not always exact repeats. Identical values can stand only once. The panel holds about 83,000 compounds, 20% with a hit somewhere; the sample as a whole holds those more often.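 Method: cells in 96-well plates; compound added at one concentration; 48 h incubation; percent growth measured; values under 10 scored active.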 A number with no mark means an inactive call. The source made the active and inactive calls.

Columns and labels:
Assay in all cases: NCI-60 one-dose screen, 48 h (100 = growth as untreated, 0 = no growth, -100 = all killed)
Settings in all cases: 10 µM unless noted
DU-145 prostate = system: DU-145 prostate
K-562 leukemia = system: K-562 leukemia
MALME-3M melanoma = system: MALME-3M melanoma
MDA-MB-231 breast = system: MDA-MB-231 breast
RXF 393 renal = system: RXF 393 renal
SF-268 CNS = system: SF-268 CNS
SF-295 CNS = system: SF-295 CNS
SF-539 CNS = system: SF-539 CNS
UACC-257 melanoma = system: UACC-257 melanoma
M14 melanoma = system: M14 melanoma

Row | SMILES | growth (DU-145 prostate) | growth (K-562 leukemia) | growth (MALME-3M melanoma) | growth (MDA-MB-231 breast) | growth (RXF 393 renal) | growth (SF-268 CNS) | growth (SF-295 CNS) | growth (SF-539 CNS) | growth (UACC-257 melanoma) | growth (M14 melanoma)
1 | Cc1csc(/N=C(N)/N=C(\N)c2cccc(C#N)c2)n1 | 97.8% | 43.5% | 68.8% | 88.7% | 73.9% | 77.4% | 51.7% | 76.7% | 80.8% | 45.2%
2 | COc1ccc(C2c3[nH]c4ccc(Cl)cc4c3CCN2c2oc(CO)nc2C#N)cc1 (stereo not given) | 57.3% | 19.5% | 72.1% | 59.7% | 62.8% | 53.6% | 45.6% | 40.3% | 67.5% | 53.5%
3 | O=C(Nc1cccc(C(F)(F)F)c1)N1CCN(c2cc(-c3cn(-c4ccccc4)nc3-c3cccc(O)c3)ccn2)CC1 | 61.2% | 30.6% | 46.3% | 54% | 46.7% | 59.4% | 22.8% | 54.7% | 67.6% | 41.2%
4 | COc1cc(-c2nc(-c3ccccc3)[nH]c2-c2ccnc(NCCCNS(=O)(=O)c3ccc(C(F)(F)F)cc3)n2)ccc1Cl | 52.6% and 59.5% | 18% and 23.5% | 102% and 62.4% | 57% and 55.8% | 18.5% and 16.3% | 37.9% and 49% | 13.4% and 22.6% | 65.6% and 55.5% | 64.2% and 51.2% | 18.7%
5 | O=C(/C=C/c1csc(Br)n1)NO | 25% | 9.85% (active) | 1% (active) | 34.1% | -15.9% (active) | 57.6% | 7.79% (active) | 35.4% | 22.3% | 27.1%
6 | C[C@H]1OCC2(CCN(c3cnc(C(=O)Nc4cc(F)cc5cccnc45)cn3)CC2)[C@H]1N | 78.2% | 6.28% (active) | 48.1% | 31.6% | 58.4% | 72.2% | 92.2% | 68.4% | 101% | 71.2%
7 | C/C(=N\NC(=O)/C=C/CC(=O)O)c1nnn(-c2ccc([N+](=O)[O-])cc2)c1C | 104% | 103% | 97.9% | 104% | 106% | 96.9% | 97% | 100% | 105% | 103%
8 | CCOC(=O)c1c(NC(=O)c2cccc(C(F)(F)F)c2)sc2c1CCC(=O)C2 | 94.8% | 5.25% (active) | 58.3% | 55.2% | 25.6% | 27.7% | 24.3% | -9.48% (active) | 82.2% | 42.7%
9 | O=S(=O)(NCCCNc1nccc(-c2[nH]c(-c3ccccc3)nc2-c2ccc(F)c(O)c2)n1)c1ccccc1 | 113% | 60.6% | -4.84% (active) | 81.7% | 121% | 90.7% | 96.9% | 105% | 22.4% | 27.8%
10 | N#Cc1c(-c2cccs2)cc(-c2cnccn2)nc1SCC(=O)N/N=C/c1ccc(Cl)cc1 | 104% | 96.7% | 115% | 94.9% | 92.2% | 102% | 98.7% | 100% | 110% | 111%
11 | COc1ccc2c(c1)c(-c1nc(N)nnc1-c1c[nH]c3ccccc13)cn2C | 59.6% | 16.3% | 37.2% | 46.2% | 39.5% | 45.6% | 23.7% | 25.2% | 67.4% | 29.8%
12 | CCCc1[nH]c(-c2cc(N)ccc2Cl)c2c1C(=O)CCCC2 | 107% | 93.1% | 93.7% | 100% | 102% | 97.3% | 80.8% | 98.3% | 104% | 107%
13 | CS(=O)(=O)c1ccc(/C(=N/N=C(N)N)c2ccc(F)cc2)cc1 | 106% | 25.1% | 97.4% | 105% | 86.1% | 78.9% | 71% | 99.5% | 76.9% | 67.2%
14 | Cc1ccc(N2CCN(C3=C(Cl)C(=O)c4ncccc4C3=O)CC2)cc1 | 51.7% | 6.28% (active) | 52.8% | 24.5% | 12.5% | 80.2% | 97.5% | 86.6% | 29.6% | 70.3%
15 | C#Cc1nc(/C=C\CCCCCCC(=O)NO)cs1 | 39.2% | 14.7% | -19.8% (active) | -11.8% (active) | -4.23% (active) | 79.4% | 65.3% | -81.3% (active) | 38.2% | 61.6%
16 | CCC1=Cc2c(OC)cccc2OC12C=Cc1c(OC)cccc1O2 (stereo not given) | 27.1% | 7.63% (active) | 50.9% | 11% | 1.82% (active) | 58.6% | 4.11% (active) | -5.65% (active) | 75.7% | 6.53% (active)
17 | CCC(=C(c1ccc(OCCN(C)C)cc1)c1ccc(OCCN(C)C)cc1)c1ccc(Cl)cc1 | -28.8% (active) | -16.7% (active) | -83.7% (active) | -79.5% (active) | -85.4% (active) | -37.1% (active) | -72.2% (active) | -82.8% (active) | -69.8% (active) | -66.3% (active)
18 | CCOC(=O)c1c(NCC(=O)Nc2cccc([N+](=O)[O-])c2)sc(C(C)=O)c1C | -13.9% (active) | 8.15% (active) | -21.8% (active) | 10.3% | -86.5% (active) | -17.6% (active) | -11.7% (active) | -28.8% (active) | -11.9% (active) | -81.7% (active)
19 | CCCCCCOC(=O)c1cc(-c2ccc(F)cc2)nc2ccccc12 | 105% | 101% | 97.1% | 85.6% | 96.8% | 96.1% | 98% | 99.9% | 99.1% | 96.9%
20 | NC1C2CCC1CN(c1cnc(C(=O)Nc3cc(F)cc4cccnc34)cn1)C2 (stereo not given) | 71.2% | 3.9% (active) | 49.5% | 39.4% | 61.6% | 73.5% | 76.3% | 64.6% | 98.3% | 48.4%
21 | O=S1SC(c2ccccc2)=NN1c1cc(F)cc(F)c1 (stereo not given) | 57.2% | 22.5% | 75.5% | 69.4% | 52.2% | 54.3% | 52.1% | 60.6% | 69.3% | 20.6%
22 | Cc1ccc2c(n1)C(=O)C(Cl)=C(Nc1ccc(C)c(C)c1)C2=O | 6.17% (active) | 4.14% (active) | 85.4% | 49.3% | 85.7% | 79.1% | 44.7% | 59.9% | 16% | 42.5%
23 | CCCCCCCCCCCC(=O)NC(C)(C)C(=O)N1CCCC1C(=O)NC(C)(C)C(=O)NC(C)(C)C(=O)N1CCCC1C(=O)NC(C)(C)C(=O)NC(C)(C)C(=O)N1CCCC1C(=O)NC(C)C(=O)NCCC(=O)NC(C)C(=O)NC(C)(C)C(=O)NC(C)(C)C(=O)NC(C)(C)C(=O)NCCC(=O)NC(C)(C)C(=O)NC(C)(C)C(=O)NC(C)(C)C(=O)NC(C)C(=O)NCCC(=O)O (stereo not given) | -99.4% (active) | -65.4% (active) | -89.4% (active) | -87.5% (active) | -94.5% (active) | -60.6% (active) | -97.1% (active) | -92% (active) | -91.8% (active) | -97.3% (active)
24 | CCOc1cccc(/C(N)=N/C(N)=N/c2nc3ccccc3s2)c1 | 83.4% | 77.3% | 115% | 74.3% | 110% | 86.5% | 37.7% | 104% | 113% | 93.2%
25 | CN1CCN(c2ccc(C(=O)/C=C/c3cc(F)cc(C(F)(F)F)c3)cc2)CC1 | 49.6% | 11.1% | 91.7% | 72.9% | 70.5% | 82.8% | 88.6% | 59.5% | 91.1% | 92.2%
26 | Cc1ccc(C(=O)Nc2ccc(CNCCN3CCOCC3)c(C(F)(F)F)c2)cc1C#Cc1cnc2cccnn12 | 33.5% | 5.07% (active) | -44.6% (active) | -18.5% (active) | -54.2% (active) | 15.6% | -24.7% (active) | -69.3% (active) | -45.3% (active) | -7.89% (active)
